Among the data in PubChem BioAssay are growth inhibition, inhibition and outcome values, retold here.

The nature of test [1]: antimalarial activity against Dd2 strain (AID 2302;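 active = growth inhibition above 50% at the single 2 µM test dose, taken to imply half-maximal potency below 2 µM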;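 note: 0% = DMSO untreated growth and 100% = chloroquine plus artemisinin killed control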). The conditions noted are these: P. falciparum Dd2 in RBCs, LDH growth readout, 72 h; at 2 µM; hits give high values.
The nature of test [2]: HepG2 cytotoxicity, primary screen, cytotoxicity control for P. falciparum antimalarial project, cell-based, ATP luminescence (AID 2303;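 active = inhibition above 50%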;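 note: 0% = DMSO wells and 100% = digitonin-killed cells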). The note with it: HepG2 viability, 24-48 h, at 10 µM, hits give high values.
Test [3] concerns the target L-lactate dehydrogenase (Plasmodium falciparum (isolate CDC / Honduras)) (UniProt Q27743). Description: PfLDH activity inhibition – cell lysate, 3D7 strain, counter-screen for P. falciparum growth inhibition project (AID 2304).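 Note: 0% = vehicle and 100% = reference inhibitor.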 The conditions noted are these: P. falciparum 3D7 crude extract, LDH APAD/NBT absorbance; at 2 µM; hits give high values.
Test [4] can be described thus: inhibition of 3D7 malaria parasite growth – strain 3D7 (AID 2306).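 Note: 0% = DMSO wells and 100% = chloroquine plus artemisinin control wells.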 The conditions noted are these: P. falciparum 3D7 erythrocytic growth, LDH absorbance, 72 h; at 2 µM; hits give high values.
For test [5], the target named is Calcium-dependent protein kinase 1 (Plasmodium falciparum (isolate 3D7)) (UniProt P62344). Description: PfCDPK1 kinase inhibitors, biochemical, TCAMS library (AID 1159585; cut-off not given, nearly all actives have IC50 up to about 0.98 µM;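 note: inhibitors leave more ATP so luminescence rises with inhibition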). The conditions noted are these: recombinant PfCDPK1, Kinase-Glo ATP depletion luminescence. Background: Kinase-Glo measures the ATP left after a reaction by luminescence.
Sequence of Calcium-dependent protein kinase 1 (Plasmodium falciparum (isolate 3D7)) (P62344 whole entry, looked up): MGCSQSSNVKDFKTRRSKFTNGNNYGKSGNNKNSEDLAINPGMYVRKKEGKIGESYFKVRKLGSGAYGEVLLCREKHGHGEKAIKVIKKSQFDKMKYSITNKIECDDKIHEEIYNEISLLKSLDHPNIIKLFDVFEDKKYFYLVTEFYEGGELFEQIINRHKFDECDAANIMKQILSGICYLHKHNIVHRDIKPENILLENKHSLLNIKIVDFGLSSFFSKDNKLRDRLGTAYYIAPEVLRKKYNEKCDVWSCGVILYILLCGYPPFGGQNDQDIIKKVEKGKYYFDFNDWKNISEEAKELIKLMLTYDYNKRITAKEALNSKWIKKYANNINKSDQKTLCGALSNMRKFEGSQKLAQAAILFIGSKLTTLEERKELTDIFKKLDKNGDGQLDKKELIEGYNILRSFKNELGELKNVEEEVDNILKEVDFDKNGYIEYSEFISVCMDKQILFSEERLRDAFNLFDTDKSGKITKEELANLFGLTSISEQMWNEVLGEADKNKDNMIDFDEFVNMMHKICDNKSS
Test [6] deals with Plasmodium falciparum protein kinase 6 (PK6, PF3D7_1337100) (UniProt Q8IDW1). The test is described as follows: PfPK6 kinase inhibitors, biochemical, TCAMS library (AID 1159586). The note with it: recombinant PfPK6, Kinase-Glo ATP depletion luminescence.
Sequence of Plasmodium falciparum protein kinase 6 (PK6, PF3D7_1337100) (Q8IDW1 1-305): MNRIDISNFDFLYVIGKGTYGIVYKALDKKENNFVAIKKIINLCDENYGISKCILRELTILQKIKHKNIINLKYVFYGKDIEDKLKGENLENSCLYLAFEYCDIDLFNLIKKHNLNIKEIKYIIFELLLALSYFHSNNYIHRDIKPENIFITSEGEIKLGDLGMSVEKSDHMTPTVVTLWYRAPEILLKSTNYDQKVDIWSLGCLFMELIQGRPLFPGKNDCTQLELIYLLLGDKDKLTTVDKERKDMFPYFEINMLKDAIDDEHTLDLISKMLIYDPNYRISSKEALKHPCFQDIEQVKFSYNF
The target of test [7] is Protein kinase 7 (PK7), Plasmodium falciparum 3D7 (PF3D7_0213400) (UniProt Q7YTF7). Description: inhibition of Plasmodium PK7 catalytic activity – biochemical, TCAMS antimalarial set, Kinase-Glo luminescence (AID 1159587). The conditions noted are these: recombinant PfPK7, Kinase-Glo ATP depletion luminescence.
Sequence of Protein kinase 7 (PK7), Plasmodium falciparum 3D7 (PF3D7_0213400) (Q7YTF7 1-343): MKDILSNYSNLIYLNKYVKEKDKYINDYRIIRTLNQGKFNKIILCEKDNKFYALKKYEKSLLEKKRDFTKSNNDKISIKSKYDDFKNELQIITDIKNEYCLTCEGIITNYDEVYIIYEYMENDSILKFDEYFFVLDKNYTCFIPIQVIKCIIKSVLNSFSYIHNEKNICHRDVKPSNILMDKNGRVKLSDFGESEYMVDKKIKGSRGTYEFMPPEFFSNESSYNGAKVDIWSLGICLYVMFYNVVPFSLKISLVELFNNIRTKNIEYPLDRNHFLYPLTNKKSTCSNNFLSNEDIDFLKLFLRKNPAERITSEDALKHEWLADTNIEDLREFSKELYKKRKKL
Test [8] addresses Calcium-dependent protein kinase 4 (Plasmodium falciparum (isolate 3D7)) (UniProt Q8IBS5). Description: PfCDPK4 kinase inhibitors, biochemical, TCAMS library (AID 1159588; cut-off not given, nearly all actives have IC50 up to about 0.91 µM). The note with it: recombinant PfCDPK4, Kinase-Glo ATP depletion luminescence.

Values without a mark were called inactive. For some assays here: Measured potencies and affinities stand elsewhere. Activity calls are given as the source filed them. Unless noted, the rule behind the calls is not given here.

Sequence of L-lactate dehydrogenase (Plasmodium falciparum (isolate CDC / Honduras)) (Q27743 whole entry, looked up): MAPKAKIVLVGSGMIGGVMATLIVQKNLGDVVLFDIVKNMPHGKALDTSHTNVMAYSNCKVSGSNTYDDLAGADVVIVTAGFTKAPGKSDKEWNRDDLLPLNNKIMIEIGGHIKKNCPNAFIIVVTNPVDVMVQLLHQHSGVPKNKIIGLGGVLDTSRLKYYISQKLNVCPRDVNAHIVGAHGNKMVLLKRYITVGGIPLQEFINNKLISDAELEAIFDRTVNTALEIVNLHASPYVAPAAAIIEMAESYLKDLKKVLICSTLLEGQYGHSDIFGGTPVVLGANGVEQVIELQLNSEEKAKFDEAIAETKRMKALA
Sequence of Calcium-dependent protein kinase 4 (Plasmodium falciparum (isolate 3D7)) (Q8IBS5 whole entry, looked up): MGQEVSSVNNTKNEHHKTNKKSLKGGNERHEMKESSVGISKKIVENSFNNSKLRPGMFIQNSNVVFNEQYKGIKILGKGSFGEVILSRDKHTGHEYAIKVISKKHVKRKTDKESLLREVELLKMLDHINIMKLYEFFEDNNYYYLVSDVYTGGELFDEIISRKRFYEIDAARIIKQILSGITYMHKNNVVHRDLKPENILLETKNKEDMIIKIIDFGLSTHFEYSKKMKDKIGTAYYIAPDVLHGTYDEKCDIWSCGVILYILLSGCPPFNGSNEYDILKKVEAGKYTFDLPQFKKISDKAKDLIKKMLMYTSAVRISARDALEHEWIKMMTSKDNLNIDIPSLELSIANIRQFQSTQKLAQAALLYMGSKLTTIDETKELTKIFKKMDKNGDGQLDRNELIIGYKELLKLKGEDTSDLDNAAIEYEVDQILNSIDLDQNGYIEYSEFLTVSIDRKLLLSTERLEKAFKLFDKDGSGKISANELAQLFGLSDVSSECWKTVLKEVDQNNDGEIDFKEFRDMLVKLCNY

Regarding `O=C(C=Cc1ccccc1)Nc1ccc(C#CC=Cc2ccc(NC(=O)C=Cc3ccccc3)cc2)cc1`, the growth inhibition in test [1] is 3%; in test [4], 100% (active). Moreover, the values for the inhibition in test [2] and in test [3] were 26% and 1%, respectively. In addition, the outcome in test [5], in test [6], in test [7] and in test [8] was inactive.
On to `O=C(NCc1ccc(F)cc1)c1cc(Br)cc(N2CCN(c3ccncc3)CC2)c1`, for which the growth inhibition in test [1] was 59% (active); in test [4], 80% (active). In addition, the inhibition in test [2] is 36%; in test [3] it was -2%. For the same compound, the result in test [5], in test [6], in test [7] and in test [8] was inactive.
`COc1ccccc1NC(=O)Nc1ccc(-c2ccc(-c3nc4c(C)cccc4[nH]3)s2)cc1`: the values for the growth inhibition in test [1] and in test [4] were 99% (active) and 100% (active), respectively. Besides, the inhibition in test [2] is 71% (active); in test [3], 0%. The outcome in test [5], in test [6], in test [7] and in test [8] was inactive.
For `CC(C)c1ccc(CN2CCC(NC(=O)c3ccc(-c4ccccc4F)s3)CC2)cc1`, the growth inhibition was 13% in test [1] and 81% (active) in test [4]. Moreover, the inhibition is 46% in test [2] and 2% in test [3]. In addition, the result in test [5], in test [6], in test [7] and in test [8] was inactive.
As for `COc1ccc(NC(=O)[C@H](Cc2ccccc2)Nc2cc(C)nc(Nc3ccccc3)n2)cc1`, the growth inhibition in test [1] was 92% (active); in test [4] it was 101% (active). For the same compound, the inhibition in test [2] was 0%; in test [3], 2%. In addition, the outcome in test [5], in test [6], in test [7] and in test [8] was inactive.
For `COc1cc(CCNc2nc(NCc3cccc4ccccc34)nc(N3CCC(N)CC3)n2)ccc1O`, the growth inhibition was 59% (active) in test [1] and 100% (active) in test [4]. For the same compound, the figures for the inhibition in test [2] and in test [3] were 16% and 5%, respectively. The outcome in test [5], in test [6], in test [7] and in test [8] was inactive.
For `Cc1nc2ccc3ccc(CN(C)c4ccc(C(=O)N[C@@H](CCC(=O)O)C(=O)O)cc4)cc3c2c(=O)[nH]1`, the values for the growth inhibition in test [1] and in test [4] were 27% and 95% (active), respectively. In addition, the figures for the inhibition in test [2] and in test [3] were 42% and 1%, respectively. In addition, the outcome in test [5], in test [6], in test [7] and in test [8] was inactive.
With `Cc1[nH]c(C)c(-c2ccc(-c3ccc(C(F)(F)F)cc3C(F)(F)F)nc2)c(=O)c1Br`, the growth inhibition in test [1] and in test [4] was 97% (active) in each case. Further, the inhibition in test [2] was 30%; in test [3], 5%. Also, the result in test [5], in test [6], in test [7] and in test [8] was inactive.
Consider `Nc1nc(N)c2cc(NC(=O)c3ccc(Cl)c(Cl)c3)ccc2n1`, for which the growth inhibition in test [1] was 83% (active); in test [4], 100% (active). Also, the inhibition in test [2] is 100% (active); in test [3], 1%. For the same compound, the outcome in test [5], in test [6], in test [7] and in test [8] was inactive.
As for `COc1ccc(Nc2nccc(NCC(O)c3ccc(C(F)(F)F)cc3)n2)cc1` (configuration not stated), the growth inhibition is 54% (active) in test [1] and 98% (active) in test [4]. Besides, the values for the inhibition in test [2] and in test [3] were 6% and -1%, respectively. Also, the result in test [5], in test [6], in test [7] and in test [8] was inactive.
As for `Oc1cccc(Nc2nc(NCc3ccco3)c3ccccc3n2)c1`, the growth inhibition in test [1] was 74% (active); in test [4] it was 103% (active). Besides, the inhibition is 9% in test [2] and 0% in test [3]. Moreover, the outcome in test [5], in test [6], in test [7] and in test [8] was inactive.
As for `CCCCCOc1ccc(C(=NC)N(CCCCC)CCCCC)c2ccccc12`, the values for the growth inhibition in test [1] and in test [4] were 80% (active) and 96% (active), respectively. Further, the inhibition in test [2] is 70% (active); in test [3], 3%. Besides, the result in test [5], in test [6], in test [7] and in test [8] was inactive.
With `COc1cc(C)cc(CN2CCC(Cc3ccccc3)CC2)c1O`, the growth inhibition was 94% (active) in test [1] and 97% (active) in test [4]. Further, the inhibition in test [2] was 35%; in test [3], 0%. Also, the result in test [5], in test [6], in test [7] and in test [8] was inactive.
`OC1(c2ccccc2)c2cc(Cl)ccc2OC1c1nc2c(Cl)ccc(Cl)c2o1` (configuration not stated): the growth inhibition is 89% (active) in test [1] and 98% (active) in test [4]. For the same compound, the results for the inhibition in test [2] and in test [3] were 7% and -6%, respectively. Further, the result in test [5], in test [6], in test [7] and in test [8] was inactive.
For `COC(=O)c1ccc2nc(-c3ccc(/C=C/C(=O)NC4CCN(Cc5ccccc5)CC4)cc3)[nH]c2c1`, the values for the growth inhibition in test [1] and in test [4] were 88% (active) and 100% (active), respectively. The inhibition in test [2] is 12%; in test [3], -5%. In addition, the result in test [5], in test [6], in test [7] and in test [8] was inactive.
Turning to `CN(c1ccc(NC(=O)c2ccc(F)cc2)cc1)C1CCN(Cc2cccc(F)c2)C1` (configuration not stated), the growth inhibition was 74% (active) in test [1] and 81% (active) in test [4]. For the same compound, the inhibition in test [2] was 3%; in test [3], -2%. Moreover, the outcome in test [5], in test [6], in test [7] and in test [8] was inactive.
Regarding `Cc1cc(N2CCN(CC3CCCCC3)CC2)nc(Nc2ccc(Br)cc2)n1`, the growth inhibition was 16% in test [1] and 91% (active) in test [4]. Besides, the inhibition in test [2] is -1%; in test [3], -6%. In addition, the result in test [5], in test [6], in test [7] and in test [8] was inactive.
As for `COc1ccc(Nc2ncc3c(-c4ccc(NC(=O)c5cccc(C(F)(F)F)c5)cc4)c[nH]c3n2)cc1OC`, the growth inhibition was 30% in test [1] and 89% (active) in test [4]. Also, the inhibition was 26% in test [2] and 4% in test [3]. The outcome in test [5], in test [6], in test [7] and in test [8] was inactive.
Turning to `Nc1ccc2[nH]cc(C3CCN(CC4CCN(C(=O)/C=C/c5ccc(Cl)c(Cl)c5)CC4)CC3)c2n1`, the values for the growth inhibition in test [1] and in test [4] were 97% (active) and 99% (active), respectively. The inhibition in test [2] was 53% (active); in test [3], -2%. Besides, the result in test [5], in test [6], in test [7] and in test [8] was inactive.

As usually defined, the inhibition is the relative decrease from the control value, in per cent.
